{"source": "PubChem BioAssay", "key": {"[1]": {"test": "P. berghei load reduction in hepatocytes – cell-based, HepG2, luciferase luminescence, HepG2 viability, primary screen (AID 624349; in the data active means parasite load remaining mostly below about 12%, no sharp cut-off; inactive means mostly above about 10%;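 further: 100% = mean of DMSO negative control wells on the same plate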)", "conditions": "P. berghei liver stage in HepG2, luciferase luminescence, concentration not given here; parasite load remaining: stronger effect = lower value; viability: measured here: HepG2 viability without parasites"}, "[2]": {"test": "growth inhibition, single agents and combos, LFS_MB_1R, cell-based, cisplatin or BGB combos, synergistic combos for chromothripsis tumors (AID 1671452);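 further: cells exposed for 96 hours before readout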", "conditions": "LFS_MB_1R medulloblastoma cells, stronger effect = higher value"}, "[3]": {"test": "growth inhibition, single agents and combos, CRL2098, cell-based, BGB or cisplatin IC20 combos, synergistic combos for chromothripsis tumors (AID 1671454);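 further: cells exposed for 96 h before readout; 0% = vehicle DMSO and 100% = killing by high DMSO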", "conditions": "CRL2098 osteosarcoma cells, drug combinations, stronger effect = higher value"}, "[4]": {"test": "growth inhibition, single agents and combos, HD-MB03, cell-based, BGB or cisplatin IC20 combos, synergistic combos for chromothripsis tumors (AID 1671455; in the data active means inhibition above about 83%;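 further: 0% = vehicle DMSO and 100% = high DMSO as cytotoxic control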)", "conditions": "HD-MB03 medulloblastoma cells, stronger effect = higher value"}, "[5]": {"test": "growth inhibition, single agents and combos, UWB1.289, cell-based, BGB or cisplatin combos, synergistic combos for chromothripsis tumors (AID 1671456);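 further: cells exposed to compound for four days; 0% = vehicle DMSO and 100% = killing by high DMSO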", "conditions": "UWB1.289 ovarian carcinoma cells, stronger effect = higher value"}, "[6]": {"test": "growth inhibition, single agents and combos, LFS_MB_2R, cell-based, cisplatin combos, synergistic combos for chromothripsis tumors (AID 1671457);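 further: cells exposed to compound for four days before readout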", "conditions": "LFS_MB_2R medulloblastoma cells, stronger effect = higher value"}, "[7]": {"test": "UWB1.289_BRCA1 ovarian cancer growth, cell-based, BGB or cisplatin combinations (AID 1671459)", "conditions": "UWB1.289 BRCA1 ovarian carcinoma, drug combinations, stronger effect = higher value"}, "[8]": {"test": "drug combination toxicity in non-malignant astrocytes – cell-based, BGB or cisplatin IC20 combos, cytotoxicity control for chromothriptic childhood tumor combination screen (AID 1671460);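 further: cells exposed to compounds for 96 hours before viability readout; 0% = vehicle and 100% = killing control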", "conditions": "Human astrocytes, viability inhibition, drug combinations, at 0.5 µM, stronger effect = higher value"}, "[9]": {"test": "galactose survival enhancers in mitochondrial complex I cybrids – cell-based, galactose medium, ATP luminescence, primary screen (AID 1645843;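 active means z-score of at least 1.8 in each of two replicates, scored against plate mean and spread of sample wells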;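 further: positive z means more ATP and so rescue of galactose-driven cybrid death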)", "conditions": "complex I mutant cybrid cells, 72 h, stronger effect = higher value"}, "[10]": {"conditions": "measured here: combination with BGB IC40, at 0.05 µM"}, "[11]": {"conditions": "measured here: combination with cisplatin, at 0.5 µM"}, "[12]": {"conditions": "measured here: combination with cisplatin, at 5 µM"}, "[13]": {"conditions": "measured here: combination with BGB at IC20, at 0.5 µM"}, "[14]": {"conditions": "measured here: combination with cisplatin at IC20, at 0.5 µM"}, "[15]": {"conditions": "measured here: combo with BGB at IC20, at 0.5 µM"}, "[16]": {"conditions": "measured here: combo with cisplatin at IC20, at 0.5 µM"}, "[17]": {"conditions": "measured here: inhibition with BGB combination, at 0.05 µM"}, "[18]": {"conditions": "measured here: inhibition with cisplatin combination, at 0.05 µM"}, "[19]": {"conditions": "BGB combination, concentration series, at 5 µM"}, "[20]": {"conditions": "cisplatin combination, concentration series, at 5 µM"}, "[21]": {"conditions": "measured here: combo with BGB IC20"}, "[22]": {"conditions": "measured here: combo with cisplatin IC20"}}, "note": "Active and inactive are the calls of the source. Unless noted, no stated cut-off is given here; in the data, active means inhibition above about 80%; inactive means the rest."}
{"molecule": "COc1ccc(CNc2nc(N(CCO)CCO)nc3c2ncn3C(C)C)cc1", "values": [{"measurement": "parasite load remaining", "setting": "[1]", "result": "40.6% (inactive)"}, {"measurement": "viability", "setting": "[1]", "result": 84, "unit": "%"}]}
{"molecule": "CN[C@@H]1CN(c2ccc3c(=O)c(C(=O)O)cn(-c4nccs4)c3n2)C[C@H]1OC", "values": [{"measurement": "inhibition", "setting": "[2]; at 0.5 µM", "result": "3.38% (inactive)"}, {"measurement": "inhibition", "setting": "[2]; [10]", "result": 4.5, "unit": "%"}, {"measurement": "inhibition", "setting": "[2]; [11]", "result": 47.4, "unit": "%"}, {"measurement": "inhibition", "setting": "[2]; [12]", "result": 92.8, "unit": "%"}, {"measurement": "inhibition", "setting": "[3]; at 0.5 µM", "result": "18.1% (inactive)"}, {"measurement": "inhibition", "setting": "[3]; [13]", "result": 27.9, "unit": "%"}, {"measurement": "inhibition", "setting": "[3]; [14]", "result": -2.11, "unit": "%"}, {"measurement": "inhibition", "setting": "[4]; at 0.5 µM", "result": "72.5% (inactive)"}, {"measurement": "inhibition", "setting": "[4]; [15]", "result": 63.8, "unit": "%"}, {"measurement": "inhibition", "setting": "[4]; [16]", "result": 74.4, "unit": "%"}, {"measurement": "inhibition", "setting": "[5]; at 0.5 µM", "result": "14.7% (inactive)"}, {"measurement": "inhibition", "setting": "[5]; [17]", "result": -25.3, "unit": "%"}, {"measurement": "inhibition", "setting": "[5]; [18]", "result": -22.6, "unit": "%"}, {"measurement": "inhibition", "setting": "[6]; at 0.5 µM", "result": "-28.9% (inactive)"}, {"measurement": "inhibition", "setting": "[6]; [11]", "result": -26, "unit": "%"}, {"measurement": "inhibition", "setting": "[6]; [12]", "result": 34.8, "unit": "%"}, {"measurement": "inhibition", "setting": "[7]; [19]", "result": 94.6, "unit": "%"}, {"measurement": "inhibition", "setting": "[7]; at 0.5 µM", "result": "13.7% (inactive)"}, {"measurement": "inhibition", "setting": "[7]; [20]", "result": 98.3, "unit": "%"}, {"measurement": "inhibition", "setting": "[8]", "result": "33.4% (inactive)"}, {"measurement": "inhibition", "setting": "[8]; [21]", "result": 29, "unit": "%"}, {"measurement": "inhibition", "setting": "[8]; [22]", "result": 13.3, "unit": "%"}]}
{"molecule": "COc1cc2ncnc(Nc3ccc(O)c(Br)c3)c2cc1OC", "values": [{"measurement": "parasite load remaining", "setting": "[1]", "result": "33.2% (inactive)"}, {"measurement": "viability", "setting": "[1]", "result": 98.7, "unit": "%"}]}
{"molecule": "COc1ccc(-n2c(SCCCN3C(=O)c4cccc5cccc(c45)C3=O)nnc2-c2ccncc2)cc1", "values": [{"measurement": "inhibition", "setting": "[2]; at 0.5 µM", "result": "-13.2% (inactive)"}, {"measurement": "inhibition", "setting": "[2]; [10]", "result": -35.9, "unit": "%"}, {"measurement": "inhibition", "setting": "[2]; [11]", "result": -19.9, "unit": "%"}, {"measurement": "inhibition", "setting": "[2]; [12]", "result": -31.3, "unit": "%"}, {"measurement": "inhibition", "setting": "[3]; at 0.5 µM", "result": "-27.6% (inactive)"}, {"measurement": "inhibition", "setting": "[3]; [13]", "result": -23.3, "unit": "%"}, {"measurement": "inhibition", "setting": "[3]; [14]", "result": -22.2, "unit": "%"}, {"measurement": "inhibition", "setting": "[4]; at 0.5 µM", "result": "-0.19% (inactive)"}, {"measurement": "inhibition", "setting": "[4]; [15]", "result": -1.2, "unit": "%"}, {"measurement": "inhibition", "setting": "[4]; [16]", "result": 6.56, "unit": "%"}, {"measurement": "inhibition", "setting": "[5]; at 0.5 µM", "result": "1.01% (inactive)"}, {"measurement": "inhibition", "setting": "[5]; [17]", "result": -4.64, "unit": "%"}, {"measurement": "inhibition", "setting": "[5]; [18]", "result": -4.19, "unit": "%"}, {"measurement": "inhibition", "setting": "[6]; at 0.5 µM", "result": "-15% (inactive)"}, {"measurement": "inhibition", "setting": "[6]; [11]", "result": -8.95, "unit": "%"}, {"measurement": "inhibition", "setting": "[6]; [12]", "result": -20.5, "unit": "%"}, {"measurement": "inhibition", "setting": "[7]; [19]", "result": 7.08, "unit": "%"}, {"measurement": "inhibition", "setting": "[7]; at 0.5 µM", "result": "1.18% (inactive)"}, {"measurement": "inhibition", "setting": "[7]; [20]", "result": 13.2, "unit": "%"}, {"measurement": "inhibition", "setting": "[8]", "result": "16% (inactive)"}, {"measurement": "inhibition", "setting": "[8]; [21]", "result": 24.6, "unit": "%"}, {"measurement": "inhibition", "setting": "[8]; [22]", "result": 15.9, "unit": "%"}]}
{"molecule": "Cc1c(O)cccc1C(=O)NC(CSc1ccccc1)C(O)CN1CC2CCCCC2CC1C(=O)NC(C)(C)C", "note": "(centres undefined)", "values": [{"measurement": "z-score", "setting": "[9]", "result": "-1.88 (inactive)"}]}
